# PubChem BioAssay AID485 (The Scripps Research Institute Molecular Screening Center, 2006)
# Screen size: about 170,000 compounds; about 460 (0.27%) were called active.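 The calls were made as follows: active = inhibition above the plate cutoff, the mean inhibition of test wells on that plate plus 3 SD (cut at about 28% in these data); inactive = the rest.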 The list comes from a sample in which actives are over-represented; it also holds similar structures and randomly drawn compounds.
# Molecular target: Sphingosine 1-phosphate receptor 3 (Homo sapiens) (UniProt Q99500)
# Assay: S1P3 receptor antagonists, primary screen, cell-based (AID 485);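 also: cells challenged with S1P at its EC80 of 0.8 µM; blue over green emission ratio from cleaved BLA substrate after 4 h stimulation; 0% = S1P-stimulated wells and 100% = unstimulated DMSO-only wells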
# Details: CHO S1P3 NFAT-BLA reporter, FRET fluorescence, antagonist mode; at 4.98 µM; hits give high values
# Sequence of Sphingosine 1-phosphate receptor 3 (Homo sapiens) (Q99500 whole entry, looked up): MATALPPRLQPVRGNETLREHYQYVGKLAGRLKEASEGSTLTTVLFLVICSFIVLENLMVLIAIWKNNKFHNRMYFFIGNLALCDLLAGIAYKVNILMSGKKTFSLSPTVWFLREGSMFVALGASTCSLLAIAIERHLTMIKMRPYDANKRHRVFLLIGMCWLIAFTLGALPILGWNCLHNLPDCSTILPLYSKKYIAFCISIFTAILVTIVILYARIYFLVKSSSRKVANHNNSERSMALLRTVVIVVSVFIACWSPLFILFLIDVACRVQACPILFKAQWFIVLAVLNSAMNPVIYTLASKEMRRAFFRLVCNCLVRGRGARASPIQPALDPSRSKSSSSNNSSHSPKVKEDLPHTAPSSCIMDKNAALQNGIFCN
row,SMILES,inhibition
1,COc1ccc(NC(=O)C2CCC(CNc3c(N4CCCCC4)c(=O)c3=O)CC2)c(OC)c1 (stereo unspecified),-5.91% (inactive)
2,CCOC(=O)C1=C(c2ccccc2)NC(=S)NC1c1ccc(Cl)cc1 (stereo unspecified),-1.74% (inactive)
3,CCc1ccc(S(=O)(=O)NCC(O)COc2ccc(OC)cc2)cc1 (stereo unspecified),11.9% (inactive)
4,COc1ccc(F)cc1S(=O)(=O)N1CCCCC1,17.2% (inactive)
5,COC(=O)c1c(NC(C)=O)sc(C(=O)Nc2ccccc2OC)c1C,6.94% (inactive)
6,O=C1c2ccccc2NC(c2ccccn2)N1NS(=O)(=O)c1ccccc1 (stereo unspecified),-20% (inactive)
7,C=CCN1CC(C)/C(=N\O)CC1C (stereo unspecified),-3.95% (inactive)
8,Cn1c(S(=O)(=O)O)nc2ccccc21,-12.4% (inactive)
9,Cc1ccc(-n2ncc3c(N4CCN(c5ccc(F)cc5)CC4)ncnc32)c(C)c1,27.2% (inactive)
10,COc1ccccc1NC(=O)C1=C(C)NC(=O)NC1c1ccc(C)s1 (stereo unspecified),1.95% (inactive)
11,Cc1cc(C(C)(C)C)cc(S(=O)(=O)Nc2ccc(C(=O)O)cc2)c1C,-12.2% (inactive)
12,CCOc1ccc(/C=C2\SC(=S)N(NC(=O)c3ccncc3)C2=O)cc1OC,6.85% (inactive)
13,COc1ccc(N2CCN(C(=O)/C(C#N)=C/c3ccccc3)CC2)cc1,-0.3% (inactive)
14,O=C(NCc1cccnc1)C(=O)Nc1nc(-c2ccccc2)cs1,10.3% (inactive)
15,N#C/C(=C/c1ccc(-c2ccccc2[N+](=O)[O-])o1)C(=O)NCCN1CCCCC1,-1.3% (inactive)
16,CCN(CC(=O)Nc1cccc(S(N)(=O)=O)c1)Cc1nc2ccccc2c(=O)[nH]1,19.8% (inactive)
17,CC1=CC2=NC(=O)/C(=C/c3coc4ccccc4c3=O)C(=N)N2O1,-5.98% (inactive)
18,S=C(NCCc1ccccc1)NCC1CCCO1 (stereo unspecified),29.2% (active)
19,O=C(NCCCNc1ccc([N+](=O)[O-])cc1Cl)c1ccccc1F,-0.7% (inactive)
20,C=CCN(c1ccccc1C(=O)NCC(=O)OCC)S(=O)(=O)c1ccc(C)cc1,3.85% (inactive)
21,Cc1nc2sc(C(=O)c3ccccc3)c(N)c2c2c1CCCC2,26.9% (inactive)

row,SMILES,inhibition
1,COc1ccc(N=C(C)c2sc3ccccc3c2O)cc1,6.44% (inactive)
2,CN(C)CCCn1c(SCCN2C(=O)c3ccccc3C2=O)nc2ccccc2c1=O,5.65% (inactive)
3,Cn1c(-c2ccc(C(=O)c3ccccc3)s2)nc2ccccc21,59.9% (active)
4,Cc1cccc2c1N(CCOc1ccccc1)C(=O)C2=O,-6.34% (inactive)
5,Cc1cc(/C=N/NC(=O)c2cccnc2)c(C)n1CC(C)C,4.4% (inactive)
6,CCCCC(=O)NCc1ccc(F)cc1,6.82% (inactive)
7,Cc1cc(=O)oc2cc(OCC(=O)Nc3nnc(C4CC4)s3)ccc12,6.03% (inactive)
8,CC(C)C(=O)Nc1ccc2oc(=O)ccc2c1,-11.4% (inactive)
9,CCC(C)c1ccc(NC(=S)NCc2ccccn2)cc1 (stereo unspecified),6.58% (inactive)
10,C/C(CC(=O)Nc1cccc(C(F)(F)F)c1)=N\NC(=O)C(=O)NCC(C)C,-5.61% (inactive)
11,COc1cccc(CC2(CO)CCCN(Cc3nc(-c4cccs4)oc3C)C2)c1 (stereo unspecified),-7.51% (inactive)
12,O=C(N/N=C/c1ccc([N+](=O)[O-])o1)c1cccc(S(=O)(=O)N2CCOCC2)c1,8.39% (inactive)
13,Cc1c(CN2CCCCC2)c(O)n(CCO)c(=O)c1C#N,-12.4% (inactive)
14,O=C(CSc1nc2ccccc2[nH]1)c1cccs1,-5% (inactive)
15,CCC(=O)/C=C1\Sc2ccccc2N1CC,1.3% (inactive)
16,Cc1nc2cc(NC(=O)NC3CC3)ccc2n1C,-13.8% (inactive)
17,O=C(Nc1ccc2oc(-c3ccccc3F)nc2c1)c1ccco1,-11.6% (inactive)
18,COc1ccc(C2=NN(c3nc4ccccc4s3)C(=O)C2)cc1,-9.89% (inactive)
19,Cn1cccc1-c1nc2ccccc2n1C,-6.38% (inactive)
20,Nc1ccccc1Sc1cc(Cl)nnc1Cl,1.23% (inactive)
21,CC(C)CNC(=O)C(=O)NCc1ccccc1,1.01% (inactive)

row,SMILES,inhibition
1,O=C(Cn1cnc2cc([N+](=O)[O-])ccc2c1=O)NC(=O)NCc1ccccc1,-4.47% (inactive)
2,CC(=O)c1c(C)[nH]c(C(=O)COC(=O)c2cccc(S(=O)(=O)N(C)c3ccccc3)c2)c1C,37.9% (active)
3,CC(C)Cc1nnc(NC(=O)CCC(=O)Nc2ccc3cn[nH]c3c2)s1,-0.32% (inactive)
4,CCN(CCn1cccn1)Cc1cn[nH]c1-c1ccc(OC)cc1F,-12.8% (inactive)
5,OC1CCCN(c2ncnc3c2nnn3Cc2c(F)cccc2Cl)C1 (stereo unspecified),-7.85% (inactive)
6,COc1ccc(-n2cc(CN(C)Cc3n[nH]c(=O)[nH]3)c(-c3cccc(F)c3)n2)cc1,0.22% (inactive)
7,CSCCNCc1cn(-c2ccc(F)cc2F)nc1-c1ccccc1C,-21.2% (inactive)
8,CCc1ccc(Nc2nnc(SCC(=O)c3ccc4c(c3)NC(=O)CO4)s2)cc1,-5.18% (inactive)
9,Nc1nc(NCC2CCCO2)nc(Nc2ccccc2F)c1[N+](=O)[O-] (stereo unspecified),6.85% (inactive)
10,COc1ccccc1-n1c(SCC(=O)O)nc2sc3c(c2c1=O)CCC3,-7.86% (inactive)
11,COc1ccc(CC(=O)N[C@@H](CCSC)c2nc3ccccc3[nH]2)cc1,-1.34% (inactive)
12,O=C(Nc1ccccc1Cl)/C(Cl)=C(\Cl)S(=O)c1ccccc1 (stereo unspecified),40.8% (active)
13,Cc1ccc(SCCN2C(=O)NC(C)(C)C2=O)cc1,-2.4% (inactive)
14,O=C(O)c1ccccc1OCc1ccccc1Cl,8.64% (inactive)
15,CN(CC(=O)Nc1cccc(F)c1)CC(=O)Nc1cccc([N+](=O)[O-])c1,-5.5% (inactive)
16,CCOC(=O)c1oc2c(CN3CCN(CCO)CC3)c(O)c(CC)cc2c(=O)c1-c1nc2ccccc2s1,-10.5% (inactive)
17,CC(=O)Nc1ccc(C(=O)/C=C/c2ccc[nH]2)cc1,0.84% (inactive)
18,Cc1cc(=O)oc2cc(OCCC[n+]3ccccc3)ccc12,0.67% (inactive)
19,COc1cc(OC)cc(/C(N)=N/O)c1,9.29% (inactive)
